# Results: the supplement of paper PMC3545927
# The other results are listed elsewhere or left out. No count for the full screen is at hand.
# Biological target: furin, P09958
# Test: furin cleavage Z-score vs untreated control; higher = more cleavage, active = 3.5 or more, inactive = 1 or less, 8 variable residues between constant flanks
# In short: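 Furin cleavage was scored on 8-mer peptides joined to a cDNA oligonucleotide and bound to magnetic beads at the N-terminus. Digestion with purified furin (1:10 enzyme:substrate, 0.01 ml, 50 mM HEPES pH 7.5, CaCl2, NaCl) lasted 7.5, 15 or 30 min. Freed DNA was tagged with adapters by PCR, sequenced and counted; the cleavage Z-score is the lowess-adjusted log count versus furin-free reactions, scaled by median absolute deviation.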
# furin, P09958, sequence (P09958 whole entry): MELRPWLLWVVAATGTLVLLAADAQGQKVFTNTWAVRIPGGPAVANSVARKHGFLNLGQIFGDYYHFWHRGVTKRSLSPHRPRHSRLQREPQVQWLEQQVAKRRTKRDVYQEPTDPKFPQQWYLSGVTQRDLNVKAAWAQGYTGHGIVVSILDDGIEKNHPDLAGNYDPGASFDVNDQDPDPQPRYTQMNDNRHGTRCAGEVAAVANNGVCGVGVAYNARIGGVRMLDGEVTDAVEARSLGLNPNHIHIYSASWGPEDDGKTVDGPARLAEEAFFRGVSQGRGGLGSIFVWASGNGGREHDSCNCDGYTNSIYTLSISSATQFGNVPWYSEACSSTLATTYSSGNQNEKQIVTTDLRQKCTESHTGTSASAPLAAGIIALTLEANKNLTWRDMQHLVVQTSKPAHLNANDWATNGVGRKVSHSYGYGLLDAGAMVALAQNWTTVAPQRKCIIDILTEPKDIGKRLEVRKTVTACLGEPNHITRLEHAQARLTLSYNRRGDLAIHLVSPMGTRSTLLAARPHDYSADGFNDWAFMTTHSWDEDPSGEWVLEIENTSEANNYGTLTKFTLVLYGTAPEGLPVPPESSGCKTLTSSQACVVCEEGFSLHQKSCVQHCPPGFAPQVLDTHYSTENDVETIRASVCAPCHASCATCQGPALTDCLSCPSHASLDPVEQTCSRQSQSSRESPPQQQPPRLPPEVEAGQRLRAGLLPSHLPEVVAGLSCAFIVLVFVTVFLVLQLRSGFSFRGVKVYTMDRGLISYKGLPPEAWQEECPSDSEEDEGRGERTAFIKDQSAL
Sequence,furin cleavage Z-score (7.5 min),furin cleavage Z-score (15 min),furin cleavage Z-score (30 min)
CADNEVVTSTAGNASASA [HC2301],-1.07 (inactive),-0.505 (inactive),0.105 (inactive)
CAQSFQVAHLAGNASASA [HC771],0.912 (inactive),0.131 (inactive),0.722 (inactive)
CAEVVTNTWVAGNASASA [HC158],-1.52 (inactive),-0.248 (inactive),-0.0393 (inactive)
CAFCHSKKKCAGNASASA [HC857],-1.27 (inactive),-0.504 (inactive),-0.238 (inactive)
CAALAAYCLSAGNASASA [HC995],1.28,-0.793 (inactive),0.489 (inactive)
CARSLRFVTLAGNASASA [FS-1793],0.3 (inactive),1.63,1.68
CARTRKFVVDAGNASASA [FS-2315],0.233 (inactive),-0.721 (inactive),-0.0413 (inactive)
CARFIRGVVDAGNASASA [FS-2332],3.17,2.98,5.27 (active)
CARFDRQASAAGNASASA [FS-2011],-0.397 (inactive),-0.361 (inactive),-1.3 (inactive)
CADDGRTCVDAGNASASA [FS-1981],-1.75 (inactive),-1.46 (inactive),-0.526 (inactive)
CARFVRFVPLAGNASASA [FS-1706],1.17,1.76,4.38 (active)
CAREKKDVPLAGNASASA [FS-3187],0.508 (inactive),2.05,-1.3 (inactive)
CARFVRDACAAGNASASA [FS-2928],0.546 (inactive),1.42,3.66 (active)
CARLRRVICAAGNASASA [FS-2997],-0.794 (inactive),-0.656 (inactive),-0.232 (inactive)
CARKKKCKICAGNASASA [FS-2689],-0.917 (inactive),-0.723 (inactive),-0.00697 (inactive)
CAMTPCSAHLAGNASASA [HC2466],-1.89 (inactive),0.877 (inactive),-0.495 (inactive)
CAEFPCHRPSAGNASASA [HC2327],-0.796 (inactive),-0.578 (inactive),-1.81 (inactive)
CAEITTPCSGAGNASASA [HC1964],-1.53 (inactive),-0.885 (inactive),-1.78 (inactive)
CATTACSGSWAGNASASA [HC1863],-0.8 (inactive),-0.656 (inactive),-0.444 (inactive)
CASHPCSAHLAGNASASA [HC2495],1.02,0.719 (inactive),0.0481 (inactive)
CAWRCRVARSAGNASASA [FS-897],5.68 (active),5.73 (active),6.03 (active)
CASHAVVARSAGNASASA [FS-1080],4.85 (active),4.91 (active),5.66 (active)

Sequence,furin cleavage Z-score (7.5 min),furin cleavage Z-score (15 min),furin cleavage Z-score (30 min)
CASPPVVPQSAGNASASA [HC768],-0.954 (inactive),0.785 (inactive),-0.882 (inactive)
CAYLSRVARSAGNASASA [FS-738],9.42 (active),9.32 (active),8.94 (active)
CAAPPPSWDQAGNASASA [HC960],-0.113 (inactive),-0.447 (inactive),-0.277 (inactive)
CALVILNAASAGNASASA [HC536],1.04,-0.834 (inactive),0.192 (inactive)
CAEAPCHRPSAGNASASA [HC2323],0.662 (inactive),-0.37 (inactive),-0.247 (inactive)
CAMESCSQHLAGNASASA [HC1717],0.437 (inactive),1.13,-0.426 (inactive)
CATTPCSDSWAGNASASA [HC1891],-1.12 (inactive),-0.376 (inactive),-2.36 (inactive)
CAMEKCSQHLAGNASASA [HC1714],1.25,0.88 (inactive),0.181 (inactive)
CALSIRDKRKAGNASASA [FS-136],4.28 (active),3.15,5.72 (active)
CALSIRDARMAGNASASA [FS-1466],-0.476 (inactive),0.981 (inactive),-0.151 (inactive)
CALPQRLPRAAGNASASA [FS-1363],10.1 (active),7.22 (active),9.33 (active)
CALPAPNYTFAGNASASA [HC1197],0.169 (inactive),-0.15 (inactive),-0.727 (inactive)
CALPQRAYALAGNASASA [HC562],-0.111 (inactive),0.523 (inactive),0.909 (inactive)
CALPQDAVSRAGNASASA [HC899],0.79 (inactive),-0.97 (inactive),-1.66 (inactive)
CAIPARELRNAGNASASA [FS-254],1.11,0.407 (inactive),-8.8e-05 (inactive)
CALPARDKRKAGNASASA [FS-356],3.1,4.69 (active),4.42 (active)
CAIPARMKRAAGNASASA [FS-599],10.3 (active),9.08 (active),8.29 (active)
CASLTERLYVAGNASASA [HC1498],-0.595 (inactive),0.519 (inactive),0.245 (inactive)
CATTPCSGSSAGNASASA [HC1937],-1.48 (inactive),-0.199 (inactive),-0.0714 (inactive)
CAMALTLSPYAGNASASA [HC574],-0.719 (inactive),-0.267 (inactive),0.328 (inactive)
CAGVEHRLEAAGNASASA [HC478],-0.376 (inactive),-1.52 (inactive),-2.05 (inactive)
